Among the data in PubChem BioAssay (Tox21) are Potency and PLD induction values, retold here.

Results filed as inconclusive are left out. A call without a number means that no potency is given here. Activity calls are given as the source filed them. The call rests on the fitted dose curve; in most records, active means well fitted activation curve with a large enough effect; inconclusive means small, poorly fitted or top-dose-only effect; inactive means flat fitted curve, though single readings scatter.
Potency means the concentration at half of the fitted maximal effect.

This test in a line: qHTS assay to identify small molecule phospholipidosis (PLD) inducers (AID 1259344). The conditions noted are these: HepG2 phospholipidosis, LipidTOX Red imaging, 24 h; series mostly up to 38.3 µM. An excerpt:
National Center for Advancing Translational Sciences [NCATS]
Drug-induced Phospholipidosis (PLD) caused by cationic amphiphilic drugs is characterized by the appearance of unicentric or multicentric-lamellar bodies when viewed under electron microscope. Electron microscopy is the gold standard method for PLD detection, however, this method is time-consuming and labor intensive, making it unsuitable for evaluating a large set of compounds. A cell-based phospholipidosis assay has been developed using the LipidTox reagent in HepG2 cells and miniaturized into a 1536-well plate format. Drug induced phospholipid accumulation is stained with the LipidTox dyes in red color which then is determined using an automated high content screening system.
HepG2 cells are dispensed at 900 cells/3 uL/well into Collagen I-coated 1536-well black-wall/clear-bottom assay plates (Greiner Bio-One, Monroe, NC) using the Multidrop Combi 8 channel dispenser (Thermo Fisher, Waltham, MA, USA). The assay plates are incubated at 37 C for 4 hours to allow the cell attachment. 3 uL of 1:500 LipidTOX Red dye is added using the dispenser, and then 23 nL compounds are added via a Wako Pintool station (Wako Automation, San Diego, CA). Amiodarone, a known PLD inducer, was used as a positive control and DMSO was used as a negative control. The assay plates were then incubated at 37 C for 24 hours.
For fixations, 4 uL of 8% paraformaldehyde fixative solution containing 10 ug/mL Hoechst 33342 in Dulbecco's phosphate-buffered saline (DPBS) is added using a Kalypsys washer/dispenser (Kalypsys, San Diego, CA, USA). After incubation at room temperature for 30 min, the assay plates are washed once with DPBS using a Kalypsys washer/dispenser. The assay plates are then sealed and stored at 4 C before imaging. The fluorescence intensities (595 nm excitation, 615 nm emission for LipidTOX; 352 nm excitation, 461 nm emission for Hoechst 33342) are measured using an ImageXpress Micro Widefield High Content Screening System (Molecular Devices, Sunnyvale, CA, USA) with a 20x Plan Fluor objective. Images are acquired for one site in each well and analyzed with the MetaXpress software (Molecular Devices) using the Transfluor module. Several algorithmic outputs, such as pit count per well, pit count per cell, pit integrated intensity per well, and pit integrated intensity per cell, are used for quantitative image analysis for PLD.
In general terms: In qHTS, concentration-response curves come from the screen itself.
Regarding `CCN(CCCCOC(=O)c1ccc(OC)c(OC)c1)C(C)Cc1ccc(OC)cc1` (stereo not given), the Potency result is “inactive”.

As to `CC(C(=O)O)c1ccc2c(c1)Cc1cccnc1O2` (stereo not given), the Potency entry was “inactive”.

On to `CC(C)(C(=O)O)c1ccc(C(O)CCCN2CCC(C(O)(c3ccccc3)c3ccccc3)CC2)cc1` (stereo not given), for which the Potency result was “inactive”.

On to `C[C@]12CCC(=O)C=C1[C@@H]1C[C@@H]1[C@H]1[C@@H]3[C@@H]4C[C@@H]4[C@@]4(CCC(=O)O4)[C@@]3(C)CC[C@@H]12`, for which the Potency is 11.2 µM (active).

On to `COc1cc(CNC(=O)CCCC/C=C/C(C)C)ccc1O`, for which the Potency result is “inactive”.

Regarding `CC(=O)Oc1cccc2c1C(=O)c1c(OC(C)=O)cc(C(=O)O)cc1C2=O`, the Potency entry is “inactive”.

Consider `CC(C)(C)NCC(O)COc1ccc(NC(=O)NC2CCCCC2)cc1` (stereo not given), for which the Potency entry is “inactive”.

Turning to `CCCCCCCCCCCCCCCCN`, the Potency result is “inactive”.

For `CC(=O)Nc1ccn(C2COC(COC(=O)c3ccccc3)O2)c(=O)n1` (stereo not given), the PLD induction was 1.43% [at 1.53 µM] (inactive).

Turning to `Cc1c(Cl)cccc1Nc1ccccc1C(=O)O`, the Potency result is “inactive”.

For `CC(C(=O)O)c1ccc(/C=C2\CCCCC2=O)cc1` (stereo not given), the Potency entry is “inactive”.

For `c1ccc(CCNc2nc(-c3ccccc3)cs2)cc1`, the Potency result was “inactive”.

Turning to `COc1ccc(C(=O)c2ccc(C)cc2)c(O)c1`, the Potency entry is “inactive”.

Regarding `CCCCCCCCCCCCSCCOCCO`, the Potency entry was “inactive”.

For `Nc1nc(Cl)nc2c1ncn2[C@H]1C[C@H](O)[C@@H](CO)O1`, the Potency entry was “inactive”.

In the case of `CC(Cc1ccccc1)(NC(=O)CN)c1ccccc1` (stereo not given), the Potency entry was “inactive”.

Take `Oc1ccc(CCNCCCCCCNCCc2ccccc2)cc1O`: the Potency entry was “inactive”.

Consider `O=C(O)c1cccnc1Nc1cccc(C(F)(F)F)c1`, for which the Potency entry is “inactive”.

For the compound `CC1=C(C)C(=O)C(CCCCC#CCCCC#CCO)=C(C)C1=O`, the Potency entry is “inactive”.

For the compound `CC1(COc2ccc(CC3SC(=O)NC3=O)cc2)CCCCC1` (stereo not given), the Potency result is “inactive”.

Take `CC(=O)OCC(=O)[C@@]1(O)CC[C@H]2[C@@H]3CCC4=CC(=O)C=C[C@]4(C)[C@@]3(F)[C@@H](O)C[C@@]21C`: the Potency result is “inactive”.

Turning to `CCC1=C(C)CN(C(=O)NCCc2ccc(S(=O)(=O)NC(=O)NC3CCC(C)CC3)cc2)C1=O` (stereo not given), the Potency entry was “inactive”.

Turning to `Nc1ncnc2c1ncn2[C@@H]1O[C@H](CO)[C@@H](O)[C@H]1O`, the Potency result is “inactive”.

Turning to `Clc1cccc(C(c2ccc3nc[nH]c3c2)n2ccnc2)c1` (stereo not given), the Potency result was “inactive”.

With `CC(COc1ccccc1)NC(C)C(O)c1ccc(O)cc1` (stereo not given), the Potency entry is “inactive”.

`O=C(OC1C[C@H]2CC[C@@H](C1)[N+]21CCCC1)C(O)(c1ccccc1)c1ccccc1` (stereo not given in full): the Potency result is “inactive”.

In the case of `O=C1c2ccccc2C(=O)c2c1ccc(O)c2O`, the Potency result was “inactive”.

Turning to `C[C@H](CN1CCCC1)C(=O)c1ccc(C(F)(F)F)cc1`, the Potency result is “inactive”.

Take `CC1=C(C)C(=O)C(C(CCCCCC(=O)O)c2ccccc2)=C(C)C1=O` (stereo not given): the Potency entry is “inactive”.

For the compound `Clc1ccccc1-c1nc(-c2ccncc2)no1`, the Potency entry was “inactive”.

For `C[C@@H](O)[C@H]1C(=O)N2C(C(=O)O)=C(S[C@@H]3CN[C@H](CNS(N)(=O)=O)C3)[C@H](C)[C@H]12`, the Potency result is “inactive”.

As to `CCCc1nc(C)c2c(=O)[nH]c(-c3cc(S(=O)(=O)N4CCN(CC)CC4)ccc3OCC)nn12`, the Potency result was “inactive”.

Regarding `COc1ccc(CN(CCN(C)C)c2ncccn2)cc1`, the Potency entry was “inactive”.

`COc1cc(C)c(Cc2cnc(N)nc2N)cc1OC`: the Potency entry is “inactive”.

As for `Cc1ccc2c(Cl)cc(Cl)c(O)c2n1`, the PLD induction is 0.648% [at 1.53 µM] (inactive).

With `Cc1ccc(S(=O)(=O)NC(=O)NC2CCCC2)cc1`, the Potency result was “inactive”.

Consider `C/C(=C(\CCO)SS/C(CCO)=C(\C)N(C=O)Cc1cnc(C)nc1N)N(C=O)Cc1cnc(C)nc1N`, for which the Potency result is “inactive”.

As for `CCOC(C)OCC`, the Potency entry was “inactive”.

Take `CCOCCn1c(N2CCCN(C)CC2)nc2ccccc21`: the Potency entry is “inactive”.

Regarding `CCc1ccc(C(=O)C(C)CN2CCCCC2)cc1` (stereo not given), the Potency result was “inactive”.
